In the library only some 2.3% were active in any assay of this set; here they are far more common.
Bcl-xL primary: inhibitors of human Bcl-xL, primary screen, biochemical, fluorescence polarization, HTS; Bcl-2-like protein 1 (Homo sapiens), Q07817; GST-Bcl-xL / FITC-Bim BH3 peptide fluorescence polarization; inhibition, % at 10.9 µM; 0.7% of 320,000 active;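 active = inhibition above the mean of all tested compounds plus 3 SD, cutoff set per campaign, cut at about 30% in these data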;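 also: 0% = DMSO wells and 100% = unlabeled Bim-BH3 peptide competitor; inhibitors lower millipolarization by displacing the labeled peptide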
Target sequence (Q07817 whole entry, looked up): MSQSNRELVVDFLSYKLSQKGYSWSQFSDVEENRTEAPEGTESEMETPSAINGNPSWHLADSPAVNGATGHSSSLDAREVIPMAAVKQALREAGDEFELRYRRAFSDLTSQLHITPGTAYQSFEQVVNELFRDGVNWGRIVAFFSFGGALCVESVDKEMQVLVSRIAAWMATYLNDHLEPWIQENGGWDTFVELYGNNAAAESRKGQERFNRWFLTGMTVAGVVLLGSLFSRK
GLD-1 TGE inh: GLD-1/TGE RNA complex disruptors, primary screen, biochemical, fluorescence polarization. purified GLD-1 + fluorescein TGE RNA. inhibition, % at 5.96 µM. 0.44% of 320,000 active. AID 2280, 2010;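 active = percent inhibition above a per-plate cutoff, the plate mean of test compounds plus 3 SD, cut at about 30% in these data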;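 also: 0% = DMSO wells with GLD-1 and probe and 100% = wells lacking GLD-1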
Bim-Mcl-1: inhibitors of Bim peptide binding to Mcl-1, primary screen, biochemical, bead-based flow cytometry, multiplex; Induced myeloid leukemia cell differentiation protein Mcl-1 (Homo sapiens), Q07820; Bim peptide-Mcl-1 binding; inhibition, % at 10 µM; 0.1% of 190,000 active; AID 1009, 2008; in the data active = inhibition above about 40%;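 also: 0% = no compound tracer wells and 100% = peptide blocker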
Target sequence (Q07820 whole entry, looked up): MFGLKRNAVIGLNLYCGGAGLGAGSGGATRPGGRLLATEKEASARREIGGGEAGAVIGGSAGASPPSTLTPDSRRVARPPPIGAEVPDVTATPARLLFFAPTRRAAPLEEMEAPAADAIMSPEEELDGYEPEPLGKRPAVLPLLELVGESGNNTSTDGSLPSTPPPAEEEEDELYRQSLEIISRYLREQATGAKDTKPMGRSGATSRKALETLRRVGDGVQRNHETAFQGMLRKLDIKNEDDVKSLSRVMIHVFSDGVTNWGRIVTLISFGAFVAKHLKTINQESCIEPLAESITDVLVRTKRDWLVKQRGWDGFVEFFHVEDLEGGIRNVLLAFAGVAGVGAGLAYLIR
MCL1 BIM primary: inhibitors of MCL1 binding to BIM-BH3, primary screen, biochemical, fluorescence polarization | GST-MCL1 / FITC-Bim-BH3 fluorescence polarization | inhibition, % at 10.9 µM | Induced myeloid leukemia cell differentiation protein Mcl-1 (Homo sapiens), Q07820 | 0.68% of 320,000 active;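 active = inhibition above the mean inhibition of all tested compounds plus 3 SD, set per campaign, cut at about 40% in these data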;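 also: 0% = DMSO wells and 100% = unlabeled Bim-BH3 peptide control; higher means more loss of mP so more displacement of Bim peptide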
Mcl1-Bid inh: Mcl-1/Bid binding inhibitors, primary screen, biochemical, TR-FRET, 1536-well; Induced myeloid leukemia cell differentiation protein Mcl-1 (Homo sapiens), Q07820; TR-FRET Mcl-1/Bid-Dy647 peptide binding; inhibition, % at 21.7 µM; 0.97% of 220,000 active;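 active = compounds that cut the binding signal by more than half at the single screening dose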;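 also: His-tagged Mcl-1 with europium anti-His antibody binding Bid BH3 peptide; 0% = Mcl-1 plus peptide wells and 100% = peptide-only wells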
Mcl1 Noxa PPI: Mcl-1/Noxa binding inhibitors, primary screen, biochemical, TR-FRET, 1536-well; TR-FRET Mcl-1/Noxa peptide binding, 2 h; inhibition, % at 21.7 µM; 1.5% of 220,000 active; AID 1022, 2008;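 active = compounds that cut the protein-peptide binding signal by more than 50% relative to plate controls in a single-dose test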;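 also: His-tagged Mcl-1 with rhodamine Noxa BH3 peptide and terbium anti-His antibody; 0% = Mcl-1 plus Noxa peptide wells and 100% = peptide-only wells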
Bcl-xL conf: Bcl-xL inhibitors blocking Bim BH3 binding, confirmation, counter-screen for MCL1 inhibitor project, biochemical, fluorescence polarization. shares compounds with MCL1 BIM primary. inhibition, % at 10.9 µM. 54% of 1,700 active. GST-Bcl-xL / FITC-Bim BH3 peptide FP binding. AID 2166, 2009;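 active = inhibition above a cutoff equal to the mean inhibition of all tested compounds plus 3 SD, cut at about 30% in these data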;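 also: 0% = DMSO wells and 100% = unlabeled Bim BH3 control peptide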
MCL1 inh confirm: inhibitors of MCL1 binding to BIM-BH3, confirmation, biochemical, fluorescence polarization, triplicate; shares compounds with MCL1 BIM primary; GST-MCL1 / FITC-Bim-BH3 fluorescence polarization; inhibition, % at 10.9 µM; 61% of 1,700 active;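 active = inhibition above the average of all tested compounds plus 3 SD, cut at about 40% in these data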;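 also: 0% = DMSO wells and 100% = unlabeled Bim-BH3 control peptide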
The depositor's hits bear a star; . = no result given; + = active, no number.

SMILES	Bcl-xL primary	GLD-1 TGE inh	Bim-Mcl-1	MCL1 BIM primary	Mcl1-Bid inh	Mcl1 Noxa PPI	Bcl-xL conf	MCL1 inh confirm
CN(CC(=O)Nc1ccc(F)c(F)c1F)C(=O)C1CCCC1	-4	0	.	-10	.	.	.	.
COc1ccc(NS(=O)(=O)c2cccc(C(=O)Nc3cccc(C(=O)O)c3)c2)cc1	4	6	.	68*	.	.	-1	-2
O=C(O)CCNc1ccc(NCCC(=O)O)c2c1C(=O)c1ccccc1C2=O	114*	77*	.	154*	.	.	102*	130*
c1ccc(Nc2ccccc2Nc2ccccn2)nc1	98*	141*	-3	98*	3	9	18	29
Cc1oc(/N=C/c2ccc(O)cc2O)c(C#N)c1C	64*	53*	0	65*	-46	17	57*	65*
CCN1/C(=C/C=C/c2sc3ccccc3[n+]2CC)Sc2ccccc21	+	0	.	+	.	.	+	+
CCOC(=O)N1CCc2c(sc(NC(=O)CCS(=O)(=O)c3ccccc3)c2C(N)=O)C1	10	17	.	48*	.	.	13	18
O=S(=O)(O)c1cc(O)c2c(O)c(N=Nc3cc(Cl)ccc3O)c(S(=O)(=O)O)cc2c1	29	3	.	56*	.	.	36*	57*
CCCCn1c(N)c(N(CC(C)C)C(=O)C2CC(=O)N(c3ccc(CC)cc3)C2)c(=O)[nH]c1=O (stereo not drawn)	-8	3	.	-8	.	.	.	.
O=C(NCCO)Nc1ccc2nsnc2c1	6	-6	4	2	5	-13	.	.
O=C(O)CCCC(=O)OCc1c(-c2ccccc2)ncc2ccccc12	0	-2	.	5	.	.	.	.
CN1CCN(/N=C/c2c3ccccc3c(Cl)c3ccccc23)CC1	111*	77*	0	127*	-6	11	22	27
N#Cc1c(NC(=O)c2ccco2)sc2c1CCC2	21	6	.	56*	.	.	25	36
CCN(C(=O)Cc1c(C(=O)O)n(CC)c2ccccc12)c1cccc(C(F)(F)F)c1	2	-5	.	2	.	.	.	.
O=c1cc(CN2CCOCC2)c2ccc(O)c(O)c2o1	5	-3	.	6	.	.	.	.
COc1ccc2ccccc2c1C(O)c1nccn1C (stereo not drawn)	173*	145*	-1	+	-3	-7	164*	197*
COc1ccc(CCNC(=O)c2c(N)no[n+]2[O-])cc1OC	5	6	0	96*	-9	-16	2	-1
COc1ccccc1Nc1cc2cc(Br)ccc2c(=O)[nH]1	7	2	.	-4	.	.	.	.
CCOc1ccc(-n2c(=S)sc3c(=O)n(-c4ccc(F)cc4)c(SCC(=O)O)nc32)cc1	2	0	.	2	.	.	.	.
CCc1ccc(N2CC(C(=O)OCc3nc4ccsc4c(=O)[nH]3)CC2=O)cc1 (stereo not drawn)	24	17	.	41*	.	.	33*	49*
Cc1nn(-c2ccc(Cl)cc2)c2[nH]c(CCl)cc(=O)c12	0	-1	.	-6	.	.	.	.
CCOCCCn1c(=NC(=O)c2cccs2)c(C#N)cc2c(=O)n3cccc(C)c3nc21	138*	106*	.	151*	2	21	115*	142*
CCCCc1ncc(CN2CCN(Cc3ccc(C)cc3)C(CCO)C2)[nH]1 (stereo not drawn)	5	0	0	5	-39	21	.	.
COc1ccc(N(CC(=O)NC2CCCCC2)C(=O)CCCC(=O)Nc2ccccn2)cc1	3	-4	.	2	.	.	.	.
COc1ccc2nc(-n3c(O)c(C4=c5ccccc5=NC4=O)[nH]c3=S)sc2c1	15	2	-9	68*	99*	92*	33*	92*
SMILES	Bcl-xL primary	GLD-1 TGE inh	Bim-Mcl-1	MCL1 BIM primary	Mcl1-Bid inh	Mcl1 Noxa PPI	Bcl-xL conf	MCL1 inh confirm
NS(=O)(=O)c1ccc(CNC(=O)c2cc(-c3cccnc3)nc3ccc(Br)cc23)cc1	3	7	.	51*	.	.	5	-3
COc1ccc(/C=C2\CCc3c2nc2ccccc2c3C(=O)O)cc1OC	99*	117*	.	86*	-16	16	17	12
CCN(CC)c1ccc2cc(-c3nc(-c4ccc(OC)cc4)cs3)c(=O)oc2c1	107*	67*	.	110*	-19	-1	115*	134*
C#CCOCCOCCOCCNc1nc(N2CCN(C(=O)[C@H]([C@@H](C)CC)n3cc(CCCN=C(N)N)nn3)CC2)nc(N2CCN(C(=O)[C@H](CCCCN)n3cc(CCCC)nn3)CC2)n1	3	5	-2	5	7	32	.	.
Cc1ccnc(N2C(=O)c3cccc4c([N+](=O)[O-])ccc(c34)C2=O)c1	88*	77*	0	103*	25	.	82*	119*
C=CCOC(=O)CCCCCCCC	6	3	.	-4	.	.	.	.
Cc1ccc(C(=O)NCc2cccnc2)cc1S(=O)(=O)N1CCCCCC1	7	1	.	3	.	.	.	.
O=C(c1ccc(S(=O)(=O)Nc2ccccc2Cl)cc1)N1CCOCC1	8	8	.	7	.	.	.	.
O=C(N/N=C/c1ccc(F)cc1)c1cc(-c2ccco2)nc2ccccc12	11	6	-1	64*	98*	104*	33*	80*
CN=c1scc(C)n1/N=C/c1ccc(O)c(O)c1O	22	18	8	58*	-84	91*	79*	121*
O=C(O)CN1C(=O)/C(=C\c2cc(Br)ccc2OCc2ccc([N+](=O)[O-])cc2)SC1=S	28	-1	.	72*	.	.	37*	61*
CC1(O)C(=O)C=C2C=C(C3CC3)OC=C2C1=O (stereo not drawn)	21	23	.	31	.	.	.	.
N#Cc1cc2c(=O)n3ccccc3nc2n(Cc2ccco2)c1=NC(=O)c1ccco1	54*	23	3	75*	-32	11	15	12
CCOC(=O)C(C)N1C(=O)S/C(=C\c2ccc(-c3ccccc3C(=O)O)o2)C1=O (stereo not drawn)	31*	-3	.	58*	.	.	42*	62*
CC(=O)c1ccc(S(=O)(=O)N(C)CC(=O)N2CCCCCC2)cc1	0	1	.	-2	.	.	.	.
CCN1CCC(NCCc2ccc(F)cc2)CC1	2	-3	.	10	.	.	.	.
CCC(Cc1c(I)cc(I)c(N)c1I)C(=O)O (stereo not drawn)	-1	1	.	-1	.	.	.	.
